# The list is not random: actives were taken first. Their share in the collection is about 4.5%.
# Gli-Sufu antag – Gli-Sufu pathway antagonists, primary screen, luciferase luminescence, Sufu-KO-LIGHT cells, uHTS. Sufu-KO-LIGHT fibroblasts, Gli luciferase reporter luminescence. inhibition, % at 5 µM. hit rate 0.74% among 340,000;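 active = inhibition above about 55%, limit read from the data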
# Mdm2-MdmX inh – inhibitors of human Mdm2-MdmX association, primary screen, cell-based, luminescence, split luciferase, SaOS-2, uHTS | Protein Mdm4 (Homo sapiens) + E3 ubiquitin-protein ligase Mdm2 (Homo sapiens), … | SaOS-2 split-luciferase Mdm2/MdmX complementation | inhibition, % at 8 µM | hit rate 3% among 330,000 | AID 485346, 2010;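 active = inhibition of at least 50% at 8 µM in the primary screen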
# 697 NFkB inh – inhibitors of PMA/ionomycin-induced NF-kB reporter, 697 cells, primary screen, B-cell NF-kB inhibitor project, cell-based, luminescence, uHTS; hit rate 0.33% among 330,000; inhibition, % at 4 µM; 697 B-cell NF-kB luciferase reporter, 16 h; in the data active = inhibition above about 35%
# CSC inhib – cancer stem cell viability inhibitors, primary screen, luminescence; inhibition, % at 7.5 µM; AID 2717, 2010; hit rate 1.1% among 300,000; cancer stem cell-like cells viability; in the data active = inhibition above about 75%; tested in HMLE shEcad cells
# Beta apoptosis – inhibitors of cytokine-induced beta cell apoptosis, primary screen, luminescence; INS-1E cytokine-induced death, ATP luminescence, 48 h; percent of positive-control rescue, neutral wells zero; protection from apoptosis, % (no concentration beside the values); hit rate 0.8% among 300,000;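 active = Every replicate reaches about 75%, or at least half do and their mean reaches it too, limit read from the data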;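 note: higher means more ATP so stronger rescue from cytokine killing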
# Jurkat NFkB inh – inhibitors of induced NF-kB luciferase reporter, primary screen, TCR NF-kB activation inhibitor project, cell-based, luminescence, uHTS; hit rate 0.53% among 330,000; inhibition, % at 4 µM; Jurkat, PMA/ionomycin-induced NF-kB luciferase reporter; AID 435003, 2010; in the data active = inhibition above about 50%
# Mdm2-MdmX conf – Mdm2-MdmX complex disruptors, retested hits, confirmation, luminescence, single concentration; shares compounds with Mdm2-MdmX inh; Mdm2-MdmX binding, luminescent assay; inhibition, % at 8 µM; hit rate 55% among 10,000; AID 489028, 2010; in the data active = inhibition above about 40%
# FLuc counter – full-length luciferase signal inhibition, confirmation, counter-screen for Mdm2/MdmX interaction inhibitor project, cell-based, single concentration, SaOS-2; shares compounds with Mdm2-MdmX inh; SaOS-2 full-length luciferase counterscreen, luminescence; inhibition, % at 8 µM; hit rate 77% among 6,200; AID 504607, 2011;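 active = mean inhibition at 8 µM reaching about 37%, which flags the compound as non-specific, limit read from the data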;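 note: p53-null SaOS-2 cells with luciferase driven by a doxycycline-inducible promoter; compound on cells about two nights before reading with doxycycline added after day one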
# Hits are given with their value; - = inactive; ? = inconclusive; . = no result shown.
SMILES,Gli-Sufu antag,Mdm2-MdmX inh,697 NFkB inh,CSC inhib,Beta apoptosis,Jurkat NFkB inh,Mdm2-MdmX conf,others
Cc1ccc(-n2sc3ccccc3c2=O)cc1,-,-,-,-,-,-,.,
COc1cccc(NC(=S)N(CCCN2CCCC2)Cc2cccn2Cc2ccc(Cl)cc2)c1,-,56.4,-,-,-,-,-,
COc1ccc(-c2csc(NC(=S)NC(=O)c3ccco3)n2)cc1Br,-,82.2,-,-,-,-,55.5,FLuc counter=-
CCOc1ccc2nc(N/C(N)=N/C(=S)Nc3cccc(C)c3)nc(C)c2c1,-,-,-,-,-,-,.,
Cc1cccc(C)c1NS(=O)(=O)c1c(C(=O)N2CCCCC2)c(C)n(C)c1C,-,-,-,-,-,-,.,
COc1ccc(/C=N/NC(=O)c2[nH]c3ccc(Br)cc3c2-c2ccccc2)c(C(=O)O)c1OC,-,-,-,-,-,-,.,
O=C(Nc1nc(-c2ccccn2)cs1)c1cccc(S(=O)(=O)N2CCOCC2)c1,-,77,-,-,-,-,79,FLuc counter=-
CCOc1cc(/C=N/NC(=O)CNc2cccc(C)c2)ccc1OC(=O)c1ccccc1,-,-,-,-,-,-,.,
O=C1CN(C(=O)CNC(=O)c2ccc(Cl)cc2Cl)CCN1,-,-,-,-,-,-,.,
Cc1nn(CCC(=O)O)c2nc(-c3cccnc3)cc(C(F)(F)F)c12,-,-,-,-,-,-,.,
COc1cccc(/C=N/n2c(N)c(S(=O)(=O)c3cccs3)c3nc4ccccc4nc32)c1OC,-,82.7,-,-,-,-,-,
CCCOc1c(OC)cccc1C1CC(=O)Nc2cc(OC)c(OC)c(OC)c21 (stereo not drawn),-,-,-,-,-,-,.,
CSc1cccc(NC(=S)N(CCCN2CCCC2)Cc2cccn2Cc2ccc(Cl)cc2)c1,-,72.9,-,-,-,-,43.8,FLuc counter=62.7
CCn1c(SCC(=O)Nc2ccc(N3CCOCC3)cc2)nnc1-c1ccco1,-,-,-,-,.,-,.,
O=[N+]([O-])c1ccc(Nc2cccc3c2[nH]c2c(-c4ccccc4)nccc23)c([N+](=O)[O-])c1,-,.,.,.,.,.,.,
C#CCOCCOCCOCCNc1nc(N2CCOCC2)nc(N2CCN(C(=O)Cn3cc(CCCCN)nn3)CC2)n1,-,.,.,.,.,.,.,
CC1CN(c2ccc([N+](=O)[O-])c(NCCOc3ccccc3)c2)CC(C)N1 (stereo not drawn),-,-,-,-,-,-,.,
CNC(C)C#Cc1c(-c2cc(OC)c(OC)c(OC)c2)noc1C (stereo not drawn),-,-,-,-,-,-,.,
CC(C)c1onc(C(=O)N2CCN(c3ccc(F)cc3)CC2)c1[N+](=O)[O-],-,-,-,-,-,-,.,
COc1ccc(Oc2c(Cl)cnn(-c3ccc(Cl)c(Cl)c3)c2=O)cc1,-,85,-,?,-,-,-,
CCOC(=O)C1=C(COC(=O)CNS(=O)(=O)c2ccc(NC(C)=O)cc2)NC(=O)NC1C (stereo not drawn),-,.,.,.,.,.,.,
CC(=O)N1c2ccc(S(=O)(=O)N3CCC(C(=O)NCCc4ccc(Cl)cc4)CC3)cc2CC1C (stereo not drawn),-,-,-,-,-,-,.,
COCCn1c(SCC(=O)Nc2ccc(C(N)=O)cc2)nc2c([nH]c3ccccc32)c1=O,-,73.8,-,-,-,-,-,FLuc counter=51.5
COc1nc(-c2ccc(Cl)cc2)ccc1-c1noc(-c2ccco2)n1,-,54,-,-,-,-,-,
COc1ccc(-c2csc(NC(=S)NC(=O)/C=C/c3ccco3)n2)cc1Br,-,85.0,-,78.9,-,-,65.2,FLuc counter=59.1
SMILES,Gli-Sufu antag,Mdm2-MdmX inh,697 NFkB inh,CSC inhib,Beta apoptosis,Jurkat NFkB inh,Mdm2-MdmX conf,others
CCN(CC)c1ccc(NC(=O)c2ccc3c(c2)c(C)c(C)n3C)cc1,-,61.4,-,-,-,-,48.2,FLuc counter=71.5
C#CCOCCOCCOCCNc1nc(N2CCN(C(=O)CCCCCCCCCCNC(=O)[C@H]([C@@H](C)CC)n3cc(CCCCCN)nn3)CC2)nc(N2CCN(C(=O)CCCCCCCCCCNC(=O)[C@@H]([C@H](C)O)n3cc(C)nn3)CC2)n1,-,98,-,109,81,-,55,FLuc counter=40
Cn1cnnc1Sc1nc([N+](=O)[O-])nn1C,-,-,-,-,-,-,.,
COc1cc(/C=C(\C#N)c2nc(-c3cc4ccccc4oc3=O)cs2)ccc1O,-,58,-,-,-,-,-,
CCN(CC)C(=O)[C@H]1C[C@H](CC(=O)NCc2cccc(C(F)(F)F)c2)C(=O)N2CCc3c([nH]c4cc(-c5ccco5)ccc34)[C@]12C,-,53,-,.,.,.,-,
COC(=O)c1sc(N)c(C(=O)OC)c1COC(=O)[C@@H](NS(=O)(=O)c1cccc(Cl)c1)C(C)C,-,54,-,-,-,-,-,
COc1cc([N+](=O)[O-])cc(/C=N/NC(=O)C(C)Nc2ccccc2C)c1O (stereo not drawn),-,51,-,-,-,-,-,FLuc counter=67
CCOc1ccccc1CNc1ncnc2ccc(-c3c(C)noc3C)cc12,-,79,-,112,-,-,54,FLuc counter=43
CCOC(=O)N1CCN(C(=O)Cn2nc(C)n3nc(-c4ccccc4)cc3c2=O)CC1,.,-,-,-,-,-,.,
O=C(Nc1nc(-c2ccccn2)cs1)c1ccc(S(=O)(=O)N2CCCCC2)cc1,.,88,-,99,83,-,90,FLuc counter=-
O=C(NCC(=O)N1CCN(c2ccccc2F)CC1)c1ccc(Br)o1,-,-,-,.,-,-,.,
O=C(N/N=C1/CCCc2ccccc21)C(c1ccccc1)c1ccccc1,-,58,-,-,-,-,-,
CCn1cc(C(=O)N[C@@H](CC(C)C)C(=O)NCCCn2ccnc2)c(=O)c2cc3c(cc21)OCO3,-,-,-,-,-,-,.,
CC1(C)CC(=O)C2=C(C1)NC1=C(C(=O)c3ccccc31)C2c1ccc(Cl)cc1 (stereo not drawn),-,58,-,-,-,-,-,
COc1ccc(N/N=C(/C)c2cnnc(-c3ccccc3)n2)cc1,-,79,-,-,-,-,-,
Cc1cc(-c2ccc(C)c(S(=O)(=O)NCc3ccc(Br)cc3)c2)on1,-,64.0,-,-,-,-,51.6,FLuc counter=42.2
C[C@H]1COC(=O)[C@@H](CC(=O)OC(C)(C)C)C/C=C\C[C@H](CC(=O)NCCO)C(=O)N1,-,-,-,-,-,-,.,
O=C1CCCCc2sc(Br)c([N+](=O)[O-])c2N1,-,64,-,-,-,-,-,FLuc counter=57
O=C1c2ccccc2/C(=C\c2ccc3[nH]ccc3c2)N1c1ccccc1,-,-,-,.,-,-,.,
CCCCN1C(=O)C(=O)c2cc(Cl)ccc21,-,54,-,-,-,-,-,
